Our source for the inhibition values is ChEMBL document CHEMBL1961873, “Compounds: GSK PKIS; Assays: Nanosyn kinase panel” (2012).

Test [1] deals with Protein kinase C gamma type (Homo sapiens) (UniProt P05129). To be noted: at 1 µM.
In test [2] the target is T1, Protein kinase C iota type (Homo sapiens) (UniProt P41743).
T1 sequence (whole entry): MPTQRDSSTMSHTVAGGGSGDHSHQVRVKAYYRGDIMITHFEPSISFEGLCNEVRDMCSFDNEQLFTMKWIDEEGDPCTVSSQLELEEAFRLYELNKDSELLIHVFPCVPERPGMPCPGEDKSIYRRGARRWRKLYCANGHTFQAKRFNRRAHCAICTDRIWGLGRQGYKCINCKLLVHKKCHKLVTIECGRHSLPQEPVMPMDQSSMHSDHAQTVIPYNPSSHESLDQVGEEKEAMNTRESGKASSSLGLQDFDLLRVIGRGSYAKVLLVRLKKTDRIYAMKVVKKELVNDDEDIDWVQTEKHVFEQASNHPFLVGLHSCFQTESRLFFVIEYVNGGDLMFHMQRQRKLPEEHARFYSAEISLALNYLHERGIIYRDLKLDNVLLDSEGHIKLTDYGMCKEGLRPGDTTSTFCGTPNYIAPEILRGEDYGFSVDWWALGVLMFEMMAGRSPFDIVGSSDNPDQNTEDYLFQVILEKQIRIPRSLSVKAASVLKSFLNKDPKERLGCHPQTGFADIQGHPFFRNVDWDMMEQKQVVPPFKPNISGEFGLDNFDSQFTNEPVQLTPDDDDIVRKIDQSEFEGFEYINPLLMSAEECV
To be noted: at 0.1 µM.

Test [3] deals with T1, Protein kinase C iota type (Homo sapiens). To be noted: at 1 µM.
Test [4] addresses Protein kinase C theta type (Homo sapiens) (UniProt Q04759). To be noted: at 0.1 µM.
Test [5] shares this target. To be noted: at 1 µM.
The target in test [6] is Protein kinase C beta type (Homo sapiens) (UniProt P05771). To be noted: at 0.1 µM.
Sequence of Protein kinase C beta type (Homo sapiens) (P05771 2-671 limits assumed): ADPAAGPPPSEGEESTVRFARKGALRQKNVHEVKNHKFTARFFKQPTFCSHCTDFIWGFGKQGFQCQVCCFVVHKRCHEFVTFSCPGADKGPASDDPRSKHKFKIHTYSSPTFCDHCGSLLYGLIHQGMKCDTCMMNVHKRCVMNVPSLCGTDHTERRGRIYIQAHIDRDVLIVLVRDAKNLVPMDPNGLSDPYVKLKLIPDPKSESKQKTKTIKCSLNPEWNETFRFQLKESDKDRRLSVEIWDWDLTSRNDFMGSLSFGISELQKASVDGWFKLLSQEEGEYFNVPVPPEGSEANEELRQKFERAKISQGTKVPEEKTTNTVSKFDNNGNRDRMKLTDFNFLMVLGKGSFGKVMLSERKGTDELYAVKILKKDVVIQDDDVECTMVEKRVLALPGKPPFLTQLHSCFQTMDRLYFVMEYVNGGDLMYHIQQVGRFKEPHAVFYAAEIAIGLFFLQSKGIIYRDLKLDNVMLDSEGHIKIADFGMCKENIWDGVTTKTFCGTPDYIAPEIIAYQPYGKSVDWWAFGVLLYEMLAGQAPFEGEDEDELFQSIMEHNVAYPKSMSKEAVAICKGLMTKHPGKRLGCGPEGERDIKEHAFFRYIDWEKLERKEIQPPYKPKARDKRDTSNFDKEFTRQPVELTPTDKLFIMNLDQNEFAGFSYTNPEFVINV
Test [7] shares this target. To be noted: at 1 µM.
Test [8] concerns the target T2, Serine/threonine-protein kinase D1 (Homo sapiens) (UniProt Q15139).
T2 sequence (whole entry): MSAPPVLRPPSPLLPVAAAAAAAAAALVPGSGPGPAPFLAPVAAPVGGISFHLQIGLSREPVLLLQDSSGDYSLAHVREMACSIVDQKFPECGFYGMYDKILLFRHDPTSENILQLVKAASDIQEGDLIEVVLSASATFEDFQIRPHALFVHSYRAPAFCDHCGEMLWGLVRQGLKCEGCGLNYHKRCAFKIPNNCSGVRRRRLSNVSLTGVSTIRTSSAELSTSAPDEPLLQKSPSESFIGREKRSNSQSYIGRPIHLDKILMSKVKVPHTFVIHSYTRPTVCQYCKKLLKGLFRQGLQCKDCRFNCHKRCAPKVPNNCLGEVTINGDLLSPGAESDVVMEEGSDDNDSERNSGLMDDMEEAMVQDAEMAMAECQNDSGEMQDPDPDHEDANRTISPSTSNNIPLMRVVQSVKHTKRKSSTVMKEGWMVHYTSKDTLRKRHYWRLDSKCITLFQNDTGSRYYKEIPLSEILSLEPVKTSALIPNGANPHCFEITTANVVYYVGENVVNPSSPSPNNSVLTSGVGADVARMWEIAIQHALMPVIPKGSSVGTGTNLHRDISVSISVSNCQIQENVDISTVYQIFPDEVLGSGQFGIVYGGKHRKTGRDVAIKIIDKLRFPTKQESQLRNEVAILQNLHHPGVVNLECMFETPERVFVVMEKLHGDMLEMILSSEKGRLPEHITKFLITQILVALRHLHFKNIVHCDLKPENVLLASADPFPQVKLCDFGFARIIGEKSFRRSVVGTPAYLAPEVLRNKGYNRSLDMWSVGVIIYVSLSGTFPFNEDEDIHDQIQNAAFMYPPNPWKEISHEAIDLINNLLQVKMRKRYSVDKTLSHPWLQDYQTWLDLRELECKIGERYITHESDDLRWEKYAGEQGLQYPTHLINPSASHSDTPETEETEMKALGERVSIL
To be noted: at 0.1 µM.

Test [9] has as its target T2, Serine/threonine-protein kinase D1 (Homo sapiens). To be noted: at 1 µM.
Test [10] has as its target T3, Serine/threonine-protein kinase D2 (Homo sapiens) (UniProt Q9BZL6).
T3 sequence (whole entry): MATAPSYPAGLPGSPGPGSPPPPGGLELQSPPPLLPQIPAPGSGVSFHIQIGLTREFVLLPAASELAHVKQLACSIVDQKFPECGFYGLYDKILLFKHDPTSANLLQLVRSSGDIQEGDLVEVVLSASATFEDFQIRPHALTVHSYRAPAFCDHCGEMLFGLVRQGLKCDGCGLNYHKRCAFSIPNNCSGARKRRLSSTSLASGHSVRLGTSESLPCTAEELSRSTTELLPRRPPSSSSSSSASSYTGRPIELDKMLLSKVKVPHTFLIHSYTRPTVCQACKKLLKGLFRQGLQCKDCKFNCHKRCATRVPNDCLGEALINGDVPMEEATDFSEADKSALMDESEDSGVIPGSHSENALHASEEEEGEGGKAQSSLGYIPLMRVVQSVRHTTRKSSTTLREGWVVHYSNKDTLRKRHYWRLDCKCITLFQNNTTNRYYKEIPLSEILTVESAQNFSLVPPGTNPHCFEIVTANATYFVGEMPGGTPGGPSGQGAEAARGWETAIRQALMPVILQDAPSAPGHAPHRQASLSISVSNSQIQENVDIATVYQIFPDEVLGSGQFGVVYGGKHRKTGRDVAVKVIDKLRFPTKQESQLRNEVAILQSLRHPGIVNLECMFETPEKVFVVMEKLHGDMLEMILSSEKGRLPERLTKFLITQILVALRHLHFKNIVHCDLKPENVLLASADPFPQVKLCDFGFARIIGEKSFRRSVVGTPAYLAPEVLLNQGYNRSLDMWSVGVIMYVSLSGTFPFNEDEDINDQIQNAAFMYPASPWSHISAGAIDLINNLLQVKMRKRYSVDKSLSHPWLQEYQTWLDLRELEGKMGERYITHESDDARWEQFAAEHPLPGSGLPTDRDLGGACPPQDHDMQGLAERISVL
To be noted: at 0.1 µM.

Test [11] deals with T3, Serine/threonine-protein kinase D2 (Homo sapiens). To be noted: at 1 µM.
Test [12] has as its target T4, Serine/threonine-protein kinase D3 (Homo sapiens) (UniProt O94806).
T4 sequence (whole entry): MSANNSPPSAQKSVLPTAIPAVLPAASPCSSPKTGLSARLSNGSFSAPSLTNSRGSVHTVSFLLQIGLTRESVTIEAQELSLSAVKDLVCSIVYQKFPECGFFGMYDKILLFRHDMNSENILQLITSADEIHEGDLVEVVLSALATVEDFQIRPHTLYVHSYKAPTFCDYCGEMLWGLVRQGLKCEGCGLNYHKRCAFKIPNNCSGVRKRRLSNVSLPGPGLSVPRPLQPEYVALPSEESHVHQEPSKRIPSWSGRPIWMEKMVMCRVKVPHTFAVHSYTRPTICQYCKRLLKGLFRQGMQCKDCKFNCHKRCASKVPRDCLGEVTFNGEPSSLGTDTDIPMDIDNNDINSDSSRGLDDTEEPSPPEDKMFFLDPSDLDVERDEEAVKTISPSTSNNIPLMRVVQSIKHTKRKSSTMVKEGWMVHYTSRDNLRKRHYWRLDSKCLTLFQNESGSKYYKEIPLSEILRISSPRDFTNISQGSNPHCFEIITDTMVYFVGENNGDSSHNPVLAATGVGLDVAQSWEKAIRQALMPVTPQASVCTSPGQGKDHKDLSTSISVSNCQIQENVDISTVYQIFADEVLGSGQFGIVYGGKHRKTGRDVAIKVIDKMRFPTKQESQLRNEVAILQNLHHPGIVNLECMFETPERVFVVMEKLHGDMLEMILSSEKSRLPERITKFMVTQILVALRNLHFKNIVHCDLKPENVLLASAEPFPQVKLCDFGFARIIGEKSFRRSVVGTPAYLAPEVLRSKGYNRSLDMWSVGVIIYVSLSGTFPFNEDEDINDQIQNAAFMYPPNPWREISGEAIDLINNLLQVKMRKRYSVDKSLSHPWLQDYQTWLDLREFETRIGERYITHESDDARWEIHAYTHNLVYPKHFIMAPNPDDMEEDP
To be noted: at 0.1 µM.

Test [13] concerns the target T4, Serine/threonine-protein kinase D3 (Homo sapiens). To be noted: at 1 µM.
Test [14] deals with T5, cGMP-dependent protein kinase 1 (Homo sapiens) (UniProt Q13976).
T5 sequence (whole entry): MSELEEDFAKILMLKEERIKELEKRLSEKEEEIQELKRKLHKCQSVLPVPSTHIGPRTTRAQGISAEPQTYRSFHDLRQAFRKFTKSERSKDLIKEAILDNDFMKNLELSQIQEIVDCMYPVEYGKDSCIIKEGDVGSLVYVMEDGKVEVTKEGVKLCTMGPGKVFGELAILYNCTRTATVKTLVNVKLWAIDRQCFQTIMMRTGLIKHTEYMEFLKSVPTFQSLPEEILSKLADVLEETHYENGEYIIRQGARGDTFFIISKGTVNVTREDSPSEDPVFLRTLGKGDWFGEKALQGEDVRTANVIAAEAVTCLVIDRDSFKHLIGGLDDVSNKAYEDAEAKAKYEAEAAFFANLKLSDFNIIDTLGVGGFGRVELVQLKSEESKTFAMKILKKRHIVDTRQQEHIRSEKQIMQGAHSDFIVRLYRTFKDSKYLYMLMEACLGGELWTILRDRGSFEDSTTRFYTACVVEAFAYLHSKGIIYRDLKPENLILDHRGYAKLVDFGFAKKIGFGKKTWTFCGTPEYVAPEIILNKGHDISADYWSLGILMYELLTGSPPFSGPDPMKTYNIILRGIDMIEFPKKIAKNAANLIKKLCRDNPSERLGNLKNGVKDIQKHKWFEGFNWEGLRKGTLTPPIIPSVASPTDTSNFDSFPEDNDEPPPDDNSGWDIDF
To be noted: at 0.1 µM.

For test [15], the target named is T5, cGMP-dependent protein kinase 1 (Homo sapiens). To be noted: at 1 µM.
The target in test [16] is T6, cGMP-dependent protein kinase 2 (Homo sapiens) (UniProt Q13237).
T6 sequence (whole entry): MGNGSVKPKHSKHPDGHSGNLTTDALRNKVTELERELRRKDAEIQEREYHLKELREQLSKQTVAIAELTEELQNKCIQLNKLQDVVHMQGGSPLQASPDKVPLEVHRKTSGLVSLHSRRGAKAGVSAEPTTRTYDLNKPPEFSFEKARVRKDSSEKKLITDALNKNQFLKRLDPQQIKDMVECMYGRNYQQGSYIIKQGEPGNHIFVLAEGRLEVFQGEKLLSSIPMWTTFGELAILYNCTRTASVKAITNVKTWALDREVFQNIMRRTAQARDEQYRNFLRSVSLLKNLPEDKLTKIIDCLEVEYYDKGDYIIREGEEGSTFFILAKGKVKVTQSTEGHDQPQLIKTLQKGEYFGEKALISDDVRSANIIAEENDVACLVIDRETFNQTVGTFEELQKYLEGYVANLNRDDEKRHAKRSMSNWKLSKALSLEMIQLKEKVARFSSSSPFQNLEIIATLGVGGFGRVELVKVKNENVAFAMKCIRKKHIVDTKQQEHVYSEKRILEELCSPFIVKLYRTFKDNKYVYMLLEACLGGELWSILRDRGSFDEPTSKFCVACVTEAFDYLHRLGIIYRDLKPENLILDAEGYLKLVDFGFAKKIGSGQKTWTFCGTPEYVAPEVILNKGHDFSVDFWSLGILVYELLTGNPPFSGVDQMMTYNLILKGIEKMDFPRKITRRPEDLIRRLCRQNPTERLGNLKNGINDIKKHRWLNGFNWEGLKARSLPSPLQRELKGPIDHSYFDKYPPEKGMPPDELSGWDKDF
To be noted: at 0.1 µM.

Test [17] concerns the target T6, cGMP-dependent protein kinase 2 (Homo sapiens). To be noted: at 1 µM.
In test [18] the target is T7, cAMP-dependent protein kinase catalytic subunit PRKX (Homo sapiens) (UniProt P51817).
T7 sequence (whole entry): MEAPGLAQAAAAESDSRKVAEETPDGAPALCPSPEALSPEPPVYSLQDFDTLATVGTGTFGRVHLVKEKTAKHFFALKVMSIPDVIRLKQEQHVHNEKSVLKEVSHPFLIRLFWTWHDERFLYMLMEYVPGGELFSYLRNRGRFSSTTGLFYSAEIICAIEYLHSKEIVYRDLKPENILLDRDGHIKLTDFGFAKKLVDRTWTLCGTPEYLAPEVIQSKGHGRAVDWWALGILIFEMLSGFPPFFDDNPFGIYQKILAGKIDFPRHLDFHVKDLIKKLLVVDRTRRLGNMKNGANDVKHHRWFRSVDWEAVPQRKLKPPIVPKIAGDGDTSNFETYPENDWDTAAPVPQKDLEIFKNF
To be noted: at 0.1 µM.

The target in test [19] is T7, cAMP-dependent protein kinase catalytic subunit PRKX (Homo sapiens). To be noted: at 1 µM.
In test [20] the target is Rho-associated protein kinase 1 (Homo sapiens) (UniProt Q13464). To be noted: at 0.1 µM.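 Note: values are mean percent inhibition of ROCK1.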
Sequence of Rho-associated protein kinase 1 (Homo sapiens) (Q13464 2-1354 limits assumed): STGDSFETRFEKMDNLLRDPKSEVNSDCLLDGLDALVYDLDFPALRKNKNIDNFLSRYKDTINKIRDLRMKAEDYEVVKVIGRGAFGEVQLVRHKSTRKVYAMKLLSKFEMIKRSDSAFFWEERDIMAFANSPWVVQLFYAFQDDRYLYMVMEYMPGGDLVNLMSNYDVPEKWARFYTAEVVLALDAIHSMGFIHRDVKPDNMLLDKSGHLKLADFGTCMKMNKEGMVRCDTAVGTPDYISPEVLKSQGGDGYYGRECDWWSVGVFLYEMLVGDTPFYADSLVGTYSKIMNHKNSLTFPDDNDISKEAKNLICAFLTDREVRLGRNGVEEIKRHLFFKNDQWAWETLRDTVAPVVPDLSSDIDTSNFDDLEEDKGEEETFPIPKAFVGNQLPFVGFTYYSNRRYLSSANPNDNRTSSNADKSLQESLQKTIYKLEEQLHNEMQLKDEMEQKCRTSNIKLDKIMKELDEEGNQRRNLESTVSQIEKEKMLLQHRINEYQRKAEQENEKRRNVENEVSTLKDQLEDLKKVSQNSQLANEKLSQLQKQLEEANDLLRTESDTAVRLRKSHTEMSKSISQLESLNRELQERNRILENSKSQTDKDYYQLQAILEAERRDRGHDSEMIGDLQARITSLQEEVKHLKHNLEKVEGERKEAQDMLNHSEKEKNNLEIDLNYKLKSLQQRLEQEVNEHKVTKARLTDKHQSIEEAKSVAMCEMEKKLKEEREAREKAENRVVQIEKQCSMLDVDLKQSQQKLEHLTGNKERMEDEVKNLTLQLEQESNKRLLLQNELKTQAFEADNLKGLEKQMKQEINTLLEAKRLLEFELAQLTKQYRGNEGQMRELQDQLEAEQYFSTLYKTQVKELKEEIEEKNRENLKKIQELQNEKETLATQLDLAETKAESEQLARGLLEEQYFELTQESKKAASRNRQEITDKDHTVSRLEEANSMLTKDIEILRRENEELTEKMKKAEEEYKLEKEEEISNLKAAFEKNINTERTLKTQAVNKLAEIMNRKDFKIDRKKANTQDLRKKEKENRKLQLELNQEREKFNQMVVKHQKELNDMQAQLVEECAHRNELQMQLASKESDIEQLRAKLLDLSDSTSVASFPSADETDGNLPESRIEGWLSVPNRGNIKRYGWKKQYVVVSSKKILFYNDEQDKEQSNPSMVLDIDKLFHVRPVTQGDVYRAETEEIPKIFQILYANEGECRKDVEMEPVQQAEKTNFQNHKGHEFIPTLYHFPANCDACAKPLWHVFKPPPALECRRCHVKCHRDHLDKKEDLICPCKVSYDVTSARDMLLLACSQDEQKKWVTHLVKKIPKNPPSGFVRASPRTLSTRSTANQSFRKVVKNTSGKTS

Sequence of Protein kinase C theta type (Homo sapiens) (Q04759 whole entry, looked up): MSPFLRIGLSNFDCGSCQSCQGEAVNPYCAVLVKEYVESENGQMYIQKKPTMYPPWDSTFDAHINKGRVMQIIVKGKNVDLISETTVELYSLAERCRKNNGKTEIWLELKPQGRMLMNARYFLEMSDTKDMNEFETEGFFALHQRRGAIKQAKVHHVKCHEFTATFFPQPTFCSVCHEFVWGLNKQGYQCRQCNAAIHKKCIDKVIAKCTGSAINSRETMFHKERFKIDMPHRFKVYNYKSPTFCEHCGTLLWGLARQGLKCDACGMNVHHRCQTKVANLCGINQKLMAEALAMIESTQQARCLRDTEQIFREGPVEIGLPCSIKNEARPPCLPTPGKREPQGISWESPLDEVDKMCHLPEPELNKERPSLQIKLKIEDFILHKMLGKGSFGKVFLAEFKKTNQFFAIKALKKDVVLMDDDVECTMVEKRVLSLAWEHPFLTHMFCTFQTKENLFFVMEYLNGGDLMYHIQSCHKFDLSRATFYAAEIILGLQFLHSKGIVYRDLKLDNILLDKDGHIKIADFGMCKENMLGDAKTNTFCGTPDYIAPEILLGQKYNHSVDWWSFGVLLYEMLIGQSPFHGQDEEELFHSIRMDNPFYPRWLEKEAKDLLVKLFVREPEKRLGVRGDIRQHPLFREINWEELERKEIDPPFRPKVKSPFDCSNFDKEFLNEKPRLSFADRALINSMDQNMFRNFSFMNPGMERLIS

As for `Fc1ccc(-c2ncn(C3CCNCC3)c2-c2ccnc(Oc3ccc4c(c3)OCO4)n2)cc1`, the inhibition turned out to be 6.16% in test [1]; 4.45% in test [2]; 4.29% in test [3]; 3.38% in [4]; 3.39% in test [5]; 1.38% in [6]. Moreover, the inhibition in test [7] was 5.69%; in test [8], 4.85%; in test [9], 12.4%; in test [10], 5.35%; in test [11], 9.53%; in [12] it was 5.01%. Further, the inhibition in [13] was 9.26%; in test [14], 2.62%; in test [15], 2.47%; in test [16], 3.43%; in test [17], 2.62%; in [18], 1.9%. Also, the inhibition came to 2.4% in [19] and 2.94% in [20].

For `CN(C)CCCNc1nccc(-c2c(-c3ccc(F)cc3)nn3cc(C(F)(F)F)ccc23)n1`, the inhibition turned out to be 4.68% in test [1]; 0.91% in test [2]; 2.26% in [3]; 0.23% in test [4]; 0.19% in [5]; 0.57% in [6]. Moreover, the inhibition in [7] is 3.33%; in test [8] it was -1.67%; in test [9], 0.04%; in test [10], -1.36%; in test [11], 0.34%; in test [12] it was -1.49%. The inhibition in test [13] was -0.32%; in test [14], 1.15%; in test [15] it was 3.76%; in [16], 1.88%; in test [17], 3.07%; in test [18] it was 1.15%. In addition, the figures for the inhibition in test [19] and in test [20] were -0.47% and 0.76%, respectively.

The inhibition is the change of the read-out against control, counted positive when it falls.
